Source: PubChem BioAssay (Tox21)
Several values for one entry are separate records, joined by “and”; a condition that tells them apart may be missing. Equal values may be shown once. Some structures have more than one record in an assay (separate samples or runs), and their calls can disagree. Activity calls are given as the source filed them. Where a call stands in place of a potency, no number is given. Unless noted, the call rests on the fitted dose curve; in most records, active means well fitted curve in the direction sought with a large enough effect in the repeat runs; inconclusive means weak or mixed curves; inactive means no such curve, though single readings can be large; an effect the other way counts as inactive or inconclusive.

Assays:
[1] = qHTS assay to identify small molecule antagonists of the thyroid receptor (TR) signaling pathway (AID 743065); conditions: GH3.TRE-Luc, T3-stimulated luciferase inhibition, 23.5 h; series mostly up to 70.3 µM; further: nearly all actives have a fitted effect of over 55% in size; further: potency means the concentration at half of the fitted maximal effect
Summary of the method: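 GH3.TRE-Luc rat pituitary cells carrying two TR response elements driving luciferase were plated for 4 h, given compound plus 1 nM T3 (final), and incubated 23.5 h at 37 C. ONE-Glo luminescence measured reporter inhibition; CellTiter-Fluor fluorescence tracked cytotoxicity.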

[2] = system: thyroid hormone receptor (rat, GH3 cells); experiment: qHTS assay to identify small molecule agonists of the thyroid receptor (TR) signaling pathway (AID 743066; calls by dose curve); conditions: GH3.TRE-Luc cells, TR agonist luciferase, 24 h; series mostly up to 83.9 µM
[3] = qHTS assay to identify small molecule antagonists of the estrogen receptor alpha (ER-alpha) signaling pathway - cell viability counter screen (AID 743074; calls by dose curve;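 further: HEK293 cells carrying ER-alpha-UAS-bla reporter stimulated with 17beta-estradiol; nearly all actives have a fitted effect of over 45% in size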; further: potency means the concentration at half of the fitted maximal effect); conditions: ERalpha-bla HEK293 viability, CellTiter-Glo luminescence, 18 h; series mostly up to 69.4 µM
[4] = qHTS assay to identify small molecule antagonists of the estrogen receptor alpha (ER-alpha) signaling pathway using the BG1 cell line - cell viability counter screen (AID 743081); conditions: BG1Luc4E2 viability, CellTiter-Fluor, 22 h; series mostly up to 70.3 µM;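 further: compound given together with 17beta-estradiol as the ER stimulus; nearly all actives have a fitted effect of over 45% in size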; further: potency means the concentration at half of the fitted maximal effect
Aromatase (Homo sapiens) = Aromatase (Homo sapiens) (UniProt P11511); experiment: qHTS assay to identify aromatase inhibitors (AID 743083); conditions: MCF-7 aro ERE, testosterone-driven ERE luciferase, 24 h; series mostly up to 70.3 µM; further: nearly all actives have a fitted effect of over 55% in size; further: potency means the concentration at half of the fitted maximal effect
Chain of Aromatase (Homo sapiens) (P11511 whole entry, looked up): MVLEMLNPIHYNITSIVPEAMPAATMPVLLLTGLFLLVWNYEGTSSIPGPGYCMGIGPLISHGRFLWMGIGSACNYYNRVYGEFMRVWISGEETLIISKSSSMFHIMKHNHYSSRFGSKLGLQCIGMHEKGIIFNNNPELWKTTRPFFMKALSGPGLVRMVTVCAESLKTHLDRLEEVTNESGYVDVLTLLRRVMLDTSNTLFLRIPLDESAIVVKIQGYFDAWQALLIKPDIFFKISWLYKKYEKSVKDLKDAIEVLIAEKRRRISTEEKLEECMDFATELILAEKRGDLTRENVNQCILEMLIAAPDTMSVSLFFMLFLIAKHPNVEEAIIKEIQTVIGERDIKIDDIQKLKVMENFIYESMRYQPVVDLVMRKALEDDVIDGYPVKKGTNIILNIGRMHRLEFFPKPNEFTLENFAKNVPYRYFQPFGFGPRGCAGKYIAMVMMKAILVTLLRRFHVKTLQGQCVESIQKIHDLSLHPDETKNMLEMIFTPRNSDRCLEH

[5] = qHTS assay to identify aromatase inhibitors - cell viability counter screen (AID 743084); conditions: MCF-7 aro ERE viability, CellTiter-Fluor, 24 h; series mostly up to 70.3 µM;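 further: cells stimulated with testosterone during compound exposure; nearly all actives have a fitted effect of over 55% in size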; further: potency means the concentration at half of the fitted maximal effect
[6] = target: Estrogen receptor (Homo sapiens) (UniProt P03372); experiment: qHTS assay to identify small molecule antagonists of the estrogen receptor alpha (ER-alpha) signaling pathway (AID 743069; active means well fitted curve in the direction sought with a large enough effect in the signal ratio in the repeat runs, not every such curve was filed as active; inconclusive means weak or mixed curves, or effect the other way; inactive means no such curve, though single readings can be large or run the other way; the % refers to the signal ratio; further: potency means the concentration at half of the fitted maximal effect); conditions: HEK293 ER-alpha-UAS-bla, beta-lactamase ratio, antagonist mode; series mostly up to 69.4 µM
Chain of Estrogen receptor (Homo sapiens) (P03372 whole entry, looked up): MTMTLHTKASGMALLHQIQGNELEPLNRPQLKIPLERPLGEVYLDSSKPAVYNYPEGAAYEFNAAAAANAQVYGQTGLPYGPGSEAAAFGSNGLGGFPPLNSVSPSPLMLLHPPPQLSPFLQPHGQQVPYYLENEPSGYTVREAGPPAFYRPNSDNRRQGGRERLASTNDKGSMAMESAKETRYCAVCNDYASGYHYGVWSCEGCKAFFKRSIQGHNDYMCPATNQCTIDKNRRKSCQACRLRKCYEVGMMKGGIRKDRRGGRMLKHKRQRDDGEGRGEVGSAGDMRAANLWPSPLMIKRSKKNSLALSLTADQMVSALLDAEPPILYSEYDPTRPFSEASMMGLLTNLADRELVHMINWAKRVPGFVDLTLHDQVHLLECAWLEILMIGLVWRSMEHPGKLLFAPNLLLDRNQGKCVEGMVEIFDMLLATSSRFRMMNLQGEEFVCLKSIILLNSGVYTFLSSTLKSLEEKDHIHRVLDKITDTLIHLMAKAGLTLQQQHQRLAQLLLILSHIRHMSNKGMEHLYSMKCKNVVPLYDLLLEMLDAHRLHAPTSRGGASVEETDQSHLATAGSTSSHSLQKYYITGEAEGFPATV
Summary of the method: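 Estradiol-stimulated ER-alpha-UAS-bla HEK293 cells, 18 hr compound exposure at 37C. LiveBLAzer B/G substrate, 2 hr RT, fluorescence read.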

[7] = target: Estrogen receptor (Homo sapiens) (UniProt P03372); experiment: qHTS assay to identify small molecule agonists of the estrogen receptor alpha (ER-alpha) signaling pathway (AID 743075; calls by dose curve;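 further: HEK293 GripTite cells with ER-alpha and UAS-driven beta-lactamase reporter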; further: potency means the concentration at half of the fitted maximal effect); conditions: HEK293 ER-alpha-UAS-bla, beta-lactamase FRET ratio, 18 h; series mostly up to 70.1 µM
[8] = target: Estrogen receptor (Homo sapiens) (UniProt P03372); experiment: qHTS assay to identify small molecule agonists of the estrogen receptor alpha (ER-alpha) signaling pathway using the BG1 cell line (AID 743079); conditions: BG1Luc4E2 cells, ERE-luciferase agonist, 22 h; series mostly up to 70.3 µM; further: nearly all actives have a fitted effect of over 20% in size; further: potency means the concentration at half of the fitted maximal effect
[9] = qHTS assay to identify small molecule antagonists of the estrogen receptor alpha (ER-alpha) signaling pathway using the BG1 cell line (AID 743080; calls by dose curve; further: nearly all actives have a fitted effect of over 25% in size; further: potency means the concentration at half of the fitted maximal effect); conditions: BG1Luc4E2 ERE-luciferase antagonist mode, luminescence; series mostly up to 70.3 µM
Summary of the method: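 Antagonist mode: compounds in DMSO were pinned onto BG1-Luc-4E2 cells alongside 17beta-estradiol agonist, incubated 21.5 h, and ERE-driven luciferase measured with ONE-Glo. Cytotoxicity was multiplexed using CellTiter-Fluor fluorescence.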

SMILES | Potency [1] | outcome [2] | Potency [3] | Potency [4] | Potency (Aromatase (Homo sapiens)) | Potency [5] | Potency [6] | Potency [7] | Potency [8] | Potency [9]
FC(Cl)(Cl)Cl | inactive | inactive | inactive | inactive | inactive | inactive | – | – | – | –
CC[C@H](C)[C@H]1O[C@]2(C=C[C@@H]1C)C[C@@H]1C[C@@H](C/C=C(\C)[C@@H](O[C@H]3C[C@H](OC)[C@@H](O[C@H]4C[C@H](OC)[C@@H](O)[C@H](C)O4)[C@H](C)O3)[C@@H](C)/C=C/C=C3\CO[C@@H]4[C@H](O)C(C)=C[C@@H](C(=O)O1)[C@]34O)O2 | 26.6 µM (active) and 3.22 µM (active) | – | inactive and 25.8 µM (active) | inactive | inactive and 14.4 µM (active) | inactive and 18.1 µM (active) | 4.59 µM [inconclusive] (active) | inactive | inactive | inactive
CCN(CC)c1c([N+](=O)[O-])cc(C(F)(F)F)c(N)c1[N+](=O)[O-] | inactive | inactive | – | inactive | 34.4 µM (active) | – | – | 38.9 µM [inconclusive] (active) | – | –
CC1(c2ccc(Oc3ccccc3)cc2)OC(=O)N(Nc2ccccc2)C1=O (configuration not stated) | 1.94 µM (active) | – | inactive | – | 61.5 µM (active) | – | 17.5 µM [inconclusive] (active) | – | – | 21.8 µM (active)
O=S(=O)(c1ccc(Cl)cc1)c1ccc(Cl)cc1 | inactive | inactive | – | inactive | – | – | – | inactive | – | 24.6 µM (active)
CCC(C)c1cc([N+](=O)[O-])cc([N+](=O)[O-])c1OC(=O)C=C(C)C (configuration not stated) | 21.7 µM (active) | inactive | inactive | inactive | 48.6 µM (active) | 24.3 µM (active) | – | – | – | –
O=CC(Br)(Br)Br | 19.3 µM (active) | inactive | – | inactive | 10.8 µM (active) | 6.84 µM (active) | – | 21.8 µM [inconclusive] (active) | – | –
ClC1=C(Cl)C2(Cl)C3C(Cl)C(Cl)CC3C1(Cl)C2(Cl)Cl (configuration not stated) | 24.3 µM (active) | inactive | – | inactive | 68.4 µM (active) | – | – | 54.8 µM [inconclusive] (active) | – | –
Cc1cc(SCc2sc(-c3ccc(C(F)(F)F)c(F)c3)nc2C)ccc1OCC(=O)O | 61.1 µM (active) | inactive | – | inactive | – | – | – | inactive | inactive | inactive
O=C(Nc1ccc2[nH]ccc2c1)c1cc2cc(F)ccc2n1Cc1cccc(F)c1 | 13.7 µM (active) | – | inactive | inactive | – | – | inactive | – | – | –
CC1(C)C(/C=C(\Cl)C(F)(F)F)C1C(=O)OC(C#N)c1cccc(Oc2ccccc2)c1 (configuration not stated) | inactive | inactive | inactive | inactive | inactive | inactive | – | – | – | –
COC12CC[C@@]3(C[C@@H]1C(C)(O)C(C)(C)C)[C@H]1Cc4ccc(O)c5c4[C@@]3(CCN1CC1CC1)[C@H]2O5 (some centres not stated) | 24.2 µM (active) | – | – | inactive | 19.2 µM (active) | 60.7 µM (active) | 13.7 µM [inconclusive] (active) | inactive | – | –
O=C/C(Cl)=C(/Cl)C(=O)O | 68.6 µM (active) | inactive | – | inactive | – | – | – | inactive | inactive | inactive
CCCCCCCCCCCCCCCCCCn1cc[n+](C)c1 | 5.42 µM (active) | – | 38.7 µM (active) | 30.5 µM (active) | 3.83 µM (active) | 21.6 µM (active) | 9.72 µM [inconclusive] (active) | inactive | – | –
CC(C)[C@H](C(=O)OC(C#N)c1cccc(Oc2ccccc2)c1)c1ccc(OC(F)F)cc1 (some centres not stated) | 54.5 µM (active) | inactive | inactive | inactive | – | inactive | – | – | – | –
CC(C)(C)C(O)/C(=C\c1ccc(Cl)cc1Cl)n1cncn1 (configuration not stated) | 74 µM (active) | – | inactive | inactive | 58.7 µM (active) | 74 µM (active) | 59.3 µM [inhibitor] (active) | inactive | – | 74 µM (active)
Fc1ccc(Oc2ccnc3cc(Cl)cc(Cl)c23)cc1 | 68.6 µM (active) | – | inactive | inactive | inactive | inactive | – | inactive | inactive | –
O=C(CBr)c1ccc(O)cc1 | inactive | inactive | inactive | inactive | inactive | inactive | – | – | – | –
Nc1ccccc1C(=O)Oc1ccc2ccccc2c1 | inactive | – | inactive | inactive | inactive | inactive | – | inactive | 4.33 µM (active) | –
[Cd+2].[Cl-].[Cl-] | 27.5 µM (active) and 38.6 µM (active) | inactive | – | – | 54.9 µM (active) and inactive | 24.5 µM (active) | – | – | – | –
O=C(CCl)C(Cl)Cl | 12.3 µM (active) | – | 39.3 µM (active) | – | 8.71 µM (active) | 8.71 µM (active) | – | 13.9 µM [inconclusive] (active) | 24.6 µM (active) | –
CCCCCCCCCC[N+](C)(C)CCCCCCCCCC | 5.96 µM (active) and 9.69 µM (active) | – | 10.7 µM (active) and 38.9 µM (active) | inactive | 13.3 µM (active) and 24.3 µM (active) | 21.1 µM (active) and 61.1 µM (active) | – | inactive | – | 33.5 µM (active)
CCCOCC(=Nc1ccc(Cl)cc1C(F)(F)F)n1ccnc1 | 7.69 µM (active) | – | – | – | 0.0153 µM (active) | 12.2 µM (active) | – | – | – | –
C[C@H]1CC[C@@H]2[C@@H](C)[C@H]3[C@H](C[C@H]4[C@@H]5CC=C6CC(O[C@@H]7O[C@H](CO)[C@H](O)[C@H](O[C@@H]8O[C@H](CO)[C@@H](O)[C@H](O)[C@H]8O)[C@H]7O[C@H]7O[C@@H](C)[C@H](O)[C@@H](O)[C@H]7O)CC[C@]6(C)[C@H]5CC[C@]34C)N2C1 (some centres not stated) | – | inactive | 16.9 µM (active) and inactive | inactive | 25.1 µM (active) | 19.9 µM (active) | inactive | – | inactive | 17.8 µM (active)
O=C(CCCN1CCC2(CC1)C(=O)NCN2c1ccccc1)c1ccc(F)cc1 | – | inactive | – | – | 29.8 µM (active) | – | 8.49 µM [inconclusive] (active) | inactive | – | –
c1ccc2c(c1)OCC(C1=NCCN1)O2 (configuration not stated) | 7.5 µM (active) | – | inactive | inactive | 26.6 µM (active) | – | – | inactive | – | inactive
Nc1ccccc1C(=O)OC/C=C/c1ccccc1 | – | inactive | inactive | inactive | inactive | inactive | – | inactive | – | –
CCOc1cc(C(C)(C)C)ccc1C1COC(c2c(F)cccc2F)=N1 (configuration not stated) | 16.6 µM (active) | – | inactive | inactive | 41.6 µM (active) | – | – | inactive | – | inactive
O=[N+]([O-])c1ccc(Oc2ccc(C(F)(F)F)cc2[N+](=O)[O-])cc1 | – | inactive | inactive | inactive | inactive | inactive | inactive | inactive | – | –
